Some of the results follow. The source made the active and inactive calls.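 How the source made its calls: active means signal drop giving an AC50 within twice the top valid tested concentration of each sample (actives reach about 35 µM in these data); inactive means activity opposite to expected, plus the rest.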
assay: acridine orange displacement from DNA – biochemical, fluorescence polarization, cherry-pick, artefact control for RAD54 inhibitor project, dose response (AID 651673); conditions: 20 min; series mostly up to 35 µM; activity change, negative = DNA binding: at the top concentration;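 further: polarization loss reports compound binding to salmon sperm DNA; 0% = neutral control median and -100% = 10 µM mitoxantrone control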

Activity change, negative = DNA binding, inactive:
COc1ccc(CCn2c(=N)c(C(=O)NCC3CCCO3)cc3c(=O)n4cccc(C)c4nc32)cc1OC (stereo not drawn) -13%, COc1ccc(C(=O)Nc2cc(C)c(NC(=O)c3ccccc3OC)cn2)cc1 -5.9%, CN1CCN(CCCNC(=O)c2cc3c(=O)oc4ccccc4c3s2)CC1 -21%, Cc1cc2oc3ccc(NCCC4CCCN4C)cc3c(=O)c2cc1C (stereo not drawn) -3.62%, CCN(CC)CCn1c2ccc(Cl)cc2c2nc(C)sc21 -1.63%, CN(C)CCN(C(=O)CN1C(=O)c2ccccc2C1=O)c1nc2cc3c(cc2s1)OCCO3 1.9%, O=C(NCCCN1CCOCC1)c1cnn2c(-c3ccccc3)cc(-c3ccccc3)nc12 -0.136%, CC1CCc2sc3nc(N4CCN(CCO)CC4)n4ncnc4c3c2C1 (stereo not drawn) 9.08%, CCOC(=O)C1C(=O)NC(N2CCN(c3ccccc3)CC2)=NC1c1ccco1 (stereo not drawn) 3.21%, COC(=O)c1c(NC(=O)c2ccc(S(=O)(=O)N3CCOCC3)cc2)sc2c1CCN(C(C)C)C2 14.2%, COc1ccccc1C(=O)C(O)c1ccccc1OC (stereo not drawn) -5.88%, c1ccc(-c2nnc(SCc3nc4ccccc4[nH]3)o2)cc1 0.107%, CCn1c(=N)c(C(=O)NCCCOC)cc2c(=O)n3cccc(C)c3nc21 -6.19%, Cc1cccn2c(=O)c3cc(C#N)c(=O)n(CCCN4CCOCC4)c3nc12 -9.39%, CCN(CC)CCCNC(=O)c1cc2c(=O)[nH]c3ccc(C)cc3c2s1 -18.1%, COc1cccc2sc3cc(NCC[C@@H]4CCCN4C)ccc3c(=O)c12 -7.26%, CCOCCCNC(=S)Nc1ccc2nc(N3CCN(CC)CC3)cc(C)c2c1 -9.47%, Cc1nc2ccccc2c2oc(C(=O)NCCCN3CCC(C)CC3)cc12 -13.5%

— PubChem BioAssay AID651673 (Broad Institute, 2012)
